Assay results taken from PubChem BioAssay AID1159580 (chemical genetic matrix, 2015).
Hit rate of the full screen: of about 5,500 compounds, about 2,000 (36%) were called active. Not shown: some 18% with an inconclusive outcome. No stated cut-off is given here; in the data, active means normalized growth mostly below about 0.91 (no sharp cut-off); inconclusive means no clear call, values can overlap the other calls; inactive means mostly above about 0.92. The list shows a part of the results.

Assay: chemical genetic growth profiling, strain panel (AID 1159580);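 further: tested at 20 µM; growth read once vehicle control cultures reached saturation at 30 °C; 1 = growth at the plate median or of vehicle wells; lower values mean less growth of the strain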
Settings: growth OD

Measured: normalized growth

NC(=O)NC(=O)Cc1ccccc1
inactive: S. cerevisiae deletion strains, locus YJR075W, strain HOC1, active compounds read low 1.01 | S. cerevisiae deletion strains, locus YKL009W, strain mrt4, active compounds read low 0.99 | S. cerevisiae deletion strains, locus YKL068W, active compounds read low 0.998 | S. cerevisiae deletion strains, locus YKL085W, strain MDH1 (second series), active compounds read low 0.994 | S. cerevisiae deletion strains, locus YKL085W, strain MDH1, active compounds read low 0.994 | S. cerevisiae deletion strains, locus YKL160W, strain elf1, active compounds read low 0.941 | S. cerevisiae deletion strains, locus YKL190W, strain CNB1, active compounds read low 1.03 | S. cerevisiae deletion strains, locus YKR001C, strain vps1, active compounds read low 0.994 | S. cerevisiae deletion strains, locus YKR026C, strain gcn3, active compounds read low 0.993 | S. cerevisiae deletion strains, locus YKR091W, strain srl3, active compounds read low 0.98 | S. cerevisiae deletion strains, locus YLL001W, strain dnm1, active compounds read low 1.02 | S. cerevisiae deletion strains, locus YLL026W, active compounds read low 0.984 | S. cerevisiae deletion strains, locus YLL041C, strain sdh2, active compounds read low 1 | S. cerevisiae deletion strains, locus YLR027C, strain aat2, active compounds read low 0.988 | S. cerevisiae deletion strains, locus YLR039C, strain RIC1, active compounds read low 1.02 | S. cerevisiae deletion strains, locus YLR058C, strain SHM2, active compounds read low 1.01 | S. cerevisiae deletion strains, locus YLR102C, strain apc9, active compounds read low 0.999 | S. cerevisiae deletion strains, locus YLR113W, strain HOG1, active compounds read low 1.01 | S. cerevisiae deletion strains, locus YLR221C, strain rsa3, active compounds read low 1.03 | S. cerevisiae deletion strains, locus YLR258W, strain gsy2, active compounds read low 0.977 | S. cerevisiae deletion strains, locus YLR262C, strain YPT6 (second series), active compounds read low 0.99 | S. cerevisiae deletion strains, locus YLR262C, strain YPT6, active compounds read low 1.05 | S. cerevisiae deletion strains, locus YLR268W, strain sec22, active compounds read low 0.985 | S. cerevisiae deletion strains, locus YLR320W, strain mms22, active compounds read low 1.02 | S. cerevisiae deletion strains, locus YLR330W, strain CHS5, active compounds read low 1.01 | S. cerevisiae deletion strains, locus YLR342W, strain FKS1 (second series), active compounds read low 1.05 | S. cerevisiae deletion strains, locus YLR342W, strain FKS1, active compounds read low 0.999 | S. cerevisiae deletion strains, locus YLR357W, strain rsc2, active compounds read low 0.949 | S. cerevisiae deletion strains, locus YLR370C, strain arc18, active compounds read low 0.966 | S. cerevisiae deletion strains, locus YLR371W, strain rom2, active compounds read low 0.997 | S. cerevisiae deletion strains, locus YLR384C, strain iki3, active compounds read low 0.982 | S. cerevisiae deletion strains, locus YLR418C, strain cdc73, active compounds read low 0.998 | S. cerevisiae deletion strains, locus YML016C, strain PPZ1, active compounds read low 1.01 | S. cerevisiae deletion strains, locus YML032C, strain rad52, active compounds read low 1 | S. cerevisiae deletion strains, locus YML120C, strain ndi1, active compounds read low 1.01 | S. cerevisiae deletion strains, locus YML124C, strain tub3, active compounds read low 0.996 | S. cerevisiae deletion strains, locus YMR058W, strain fet3, active compounds read low 0.978 | S. cerevisiae deletion strains, locus YMR078C, strain ctf18, active compounds read low 0.997 | S. cerevisiae deletion strains, locus YMR125W, strain sto1, active compounds read low 0.957 | S. cerevisiae deletion strains, locus YMR129W, active compounds read low 0.966 | S. cerevisiae deletion strains, locus YMR205C, strain PFK2, active compounds read low 1.01 | S. cerevisiae deletion strains, locus YMR223W, strain ubp8, active compounds read low 1.01 | S. cerevisiae deletion strains, locus YMR231W, strain pep5, active compounds read low 1 | S. cerevisiae deletion strains, locus YMR263W, strain SAP30, active compounds read low 1.01 | S. cerevisiae deletion strains, locus YMR307W, strain GAS1, active compounds read low 1.08 | S. cerevisiae deletion strains, locus YNL067W, strain RPL9B, active compounds read low 1.02 | S. cerevisiae deletion strains, locus YNL071W, strain lat1, active compounds read low 0.995 | S. cerevisiae deletion strains, locus YNL128W, strain TEP1, active compounds read low 1 | S. cerevisiae deletion strains, locus YNL153C, strain GIM3, active compounds read low 1.03 | S. cerevisiae deletion strains, locus YNL183C, strain NPR1, active compounds read low 0.94 | S. cerevisiae deletion strains, locus YNL209W, strain ssb2, active compounds read low 0.975 | S. cerevisiae deletion strains, locus YNL233W, strain BNI4, active compounds read low 1.01 | S. cerevisiae deletion strains, locus YNL248C, strain rpa49, active compounds read low 0.917 | S. cerevisiae deletion strains, locus YNL250W, strain rad50, active compounds read low 0.992 | S. cerevisiae deletion strains, locus YNL271C, strain bni1, active compounds read low 0.992 | S. cerevisiae deletion strains, locus YNL298W, strain CLA4, active compounds read low 1 | S. cerevisiae deletion strains, locus YNL307C, strain MCK1, active compounds read low 0.994 | S. cerevisiae deletion strains, locus YNL322C, strain KRE1 (second series), active compounds read low 0.965 | S. cerevisiae deletion strains, locus YNL322C, strain KRE1, active compounds read low 1.01 | S. cerevisiae deletion strains, locus YNR049C, strain mso1, active compounds read low 0.962 | S. cerevisiae deletion strains, locus YNR052C, strain pop2, active compounds read low 0.989 | S. cerevisiae deletion strains, locus YOL006C, strain TOP1, active compounds read low 1.14 | S. cerevisiae deletion strains, locus YOL012C, strain htz1 1.28 | S. cerevisiae deletion strains, locus YOL147C, strain pex11, active compounds read low 0.997 | S. cerevisiae deletion strains, locus YOR001W, strain rrp6, active compounds read low 1.02 | S. cerevisiae deletion strains, locus YOR061W, strain CKA2, active compounds read low 1 | S. cerevisiae deletion strains, locus YOR069W, strain VPS5, active compounds read low 1 | S. cerevisiae deletion strains, locus YOR070C, strain gyp1, active compounds read low 0.996 | S. cerevisiae deletion strains, locus YOR080W, strain dia2, active compounds read low 0.986 | S. cerevisiae deletion strains, locus YOR083W, strain WHI5, active compounds read low 0.913 | S. cerevisiae deletion strains, locus YOR106W, strain vam3, active compounds read low 0.96 | S. cerevisiae deletion strains, locus YOR136W, strain idh2, active compounds read low 0.995 | S. cerevisiae deletion strains, locus YOR144C, strain elg1, active compounds read low 0.994 | S. cerevisiae deletion strains, locus YOR184W, strain ser1, active compounds read low 0.988 | S. cerevisiae deletion strains, locus YOR231W, strain MKK1, active compounds read low 0.988 | S. cerevisiae deletion strains, locus YOR265W, strain rbl2, active compounds read low 0.99 | S. cerevisiae deletion strains, locus YOR270C, strain vph1, active compounds read low 0.979 | S. cerevisiae deletion strains, locus YOR290C, strain snf2, active compounds read low 0.936 | S. cerevisiae deletion strains, locus YOR316C, strain cot1, active compounds read low 0.994 | S. cerevisiae deletion strains, locus YPL051W, strain arl3, active compounds read low 0.974 | S. cerevisiae deletion strains, locus YPL055C, strain LGE1, active compounds read low 1.08 | S. cerevisiae deletion strains, locus YPL078C, strain atp4, active compounds read low 0.955 | S. cerevisiae deletion strains, locus YPL106C, strain sse1, active compounds read low 0.992 | S. cerevisiae deletion strains, locus YPL240C, strain hsp82, active compounds read low 0.997 | S. cerevisiae deletion strains, locus YPL241C, strain CIN2, active compounds read low 1.03 | S. cerevisiae deletion strains, locus YPL256C, strain CLN2, active compounds read low 0.96 | S. cerevisiae deletion strains, locus YPR119W, strain clb2, active compounds read low 1 | S. cerevisiae deletion strains, locus YPR141C, strain kar3, active compounds read low 0.988 | S. cerevisiae deletion strains, locus YPR163C, strain tif3, active compounds read low 0.995 | S. cerevisiae deletion strains, locus YPR167C, strain met16, active compounds read low 0.996 | S. cerevisiae deletion strains, strain wtn01, active compounds read low 0.976 | S. cerevisiae strains, strain wild type, active compounds read low 1.06
